Experiment [1] is described as follows: ACEA_ER_80hr: ACEA Biosciences xCELLigence Real-Time Cell Analysis on Estrogen Receptor Agonism for Proliferation (AID 2282667; active = hit-call score of the fitted dose curve at least 0.9, where 1 is the maximum). Particulars: T47D proliferation, impedance (xCELLigence), 80 h. In outline: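 T-47D cells monitored by electrical impedance (xCELLigence) with compound present throughout; 80 h timepoint, positive-direction fitting versus DMSO. Eight-point 1:4 dilutions from 100 uM final, duplicate plates.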

A short description of experiment [2]: APR_HepG2_CellCycleArrest_24hr: Apredica 24-hour HepG2 Assay for Cell Cycle Arrest (AID 2282905).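 Also: cell cycle arrest scored as ratio of 2N to 4N nuclear DNA content.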 The following applies: imaging, actives raise or lower the signal. In outline:
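Readout: Hoechst 33342 nuclear DNA content by high-content fluorescent imaging, six images/well, 20x. Human HepG2 liver cells, 24 hr compound exposure, 0.39–200 uM, final DMSO 0.5% v/v. Gain or loss fitted relative to DMSO baseline.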

Experiment [3] is described as follows: APR_HepG2_NuclearSize_24hr: Apredica 24-hour HepG2 Assay for Nuclear Size (AID 2282907). The following applies: high-content imaging, actives raise or lower the signal. The method, boiled down: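 Read-out: nuclear diameter from Hoechst 33342 (2 ug/mL) imaging of fixed HepG2 cells, 20x, six fields/well. Compounds ran at 0.39–200 uM for 24 hr, 0.5% DMSO final. Gain or loss was fitted bidirectionally relative to the DMSO baseline.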

Experiment [4] can be described thus: APR_HepG2_CellLoss_24hr: Apredica 24-hour HepG2 Assay for Cell Loss (AID 2282908).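 As to AC50: fit in both directions so a hit may be cell loss or gain.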 The following applies: high-content imaging. In outline:
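Read-out: Hoechst 33342-stained nuclei counted by automated fluorescence imaging after formaldehyde fixation and Triton permeabilization. Ten concentrations, 0.39 to 200 uM, duplicate wells, 0.5% DMSO final. Gain or loss of signal fitted relative to DMSO baseline.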

Experiment [5] in a line: APR_HepG2_MicrotubuleCSK_24hr: Apredica 24-hour HepG2 Assay for Microtubule CSK Stabilty (AID 2282909). The following applies: HepG2 microtubule cytoskeleton imaging, actives raise or lower the signal. The method, boiled down:
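Read-out: alpha-tubulin immunofluorescence intensity by automated high-content imaging of fixed HepG2 cells after 24 h compound treatment. Ten concentrations, 0.39 to 200 uM, in duplicate; DMSO 0.5% v/v. Taxol positive control; DMSO-normalized bidirectional curve fitting.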

The nature of experiment [6]: APR_HepG2_MitoticArrest_24hr: Apredica 24-hour HepG2 Assay for Mitotic Arrest (AID 2282910). The following applies: high-content imaging, actives raise or lower the signal. The method, boiled down: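 HepG2, 24 hr dosing, 0.39–200 uM, 0.5% DMSO final. Formaldehyde-fixed, Triton-permeabilised, anti-phospho-histone H3 plus Hoechst. ArrayScan imaging at 20x; bidirectional fit vs DMSO baseline.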

A short description of experiment [7]: APR_HepG2_MitoMembPot_24hr: Apredica 24-hour HepG2 Assay for Mitochondrial Membrane Potential (AID 2282911). Particulars: imaging, actives raise or lower the signal. The method, boiled down: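 HepG2 cells exposed 24 h to 0.39–200 uM compounds in duplicate, 0.5% v/v DMSO final. MitoTracker Red CMXRos 250 nM loaded 30 min before formaldehyde fixation; high-content imaging at 20x, bidirectional fit versus DMSO.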

Experiment [8] is described as follows: APR_HepG2_MitoMass_24hr: Apredica 24-hour HepG2 Assay for Mitochondrial Mass (AID 2282912). The following applies: high-content imaging, actives raise or lower the signal. The method, boiled down:
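HepG2, 24 hr dosing, 10 concentrations 0.39–200 uM in duplicate, DMSO 0.5% final. MitoTracker Red CMXRos 250 nM, 30 min pre-fix; 3.7% formaldehyde fix. Imaging-based fluorescence intensity; gain/loss fit vs DMSO baseline.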

Experiment [9] in a line: APR_HepG2_p53Act_24hr: Apredica 24-hour HepG2 Assay for p53 Activation (AID 2282913).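 Also: p53 protein immunofluorescence averaged per cell in HepG2 with Hoechst nuclei.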 Particulars: high-content imaging, actives raise or lower the signal. The method, boiled down: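 HepG2 cells exposed 24 h to compounds at 0.39–200 uM in duplicate, 0.5% v/v DMSO final; fixed, permeabilized, stained with anti-p53 antibody and Hoechst 33342; fluorescence imaging; bidirectional curve fit versus DMSO.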

Experiment [10] in a line: APR_HepG2_CellCycleArrest_72hr: Apredica 72-hour HepG2 Assay for Cell Cycle Arrest (AID 2282914). Particulars: high-content imaging, actives raise or lower the signal. In outline:
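HepG2 cells exposed 72 h in duplicate to 0.39–200 uM compound, 0.5% DMSO final. Formaldehyde-fixed, Hoechst 33342-stained nuclei imaged at 20x, six fields per well; DNA content per valid cell quantified by cell-cycle image analysis, bidirectional fit versus DMSO.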

Experiment [11] can be described thus: APR_HepG2_CellLoss_72hr: Apredica 72-hour HepG2 Assay for Cell Loss (AID 2282915). The following applies: high-content imaging. The method, boiled down:
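HepG2 cells exposed 72 h to compound at 0.39–200 uM (10 concentrations, duplicate) in 0.5% DMSO. Fixed with 3.7% formaldehyde and Hoechst 33342-stained. Imaged at 20x; nuclear count gives cell number, fitted bidirectionally versus DMSO.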

Experiment [12] in a line: APR_HepG2_P-H2AX_72hr: Apredica 72-hour HepG2 Assay for H2AX Phosphorylation (AID 2282916).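 Also: phospho-histone H2A.x immunostain intensity per cell marking DNA damage.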 The following applies: imaging, actives raise or lower the signal. The method, boiled down: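 Readout: phospho-H2A.x immunofluorescence (FITC secondary) plus Hoechst nuclear stain, high-content imaging at 20x, six fields/well. HepG2, 72 hr compound exposure, 0.39–200 uM, final DMSO 0.5% v/v. Gain or loss fitted relative to DMSO baseline.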

Experiment [13] in a line: APR_HepG2_MitoMembPot_72hr: Apredica 72-hour HepG2 Assay for Mitochondrial Membrane Potential (AID 2282917). Particulars: imaging, actives raise or lower the signal. The method, boiled down: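 HepG2 cells dosed 72 hr with compound at 0.39–200 uM in duplicate, 0.5% v/v DMSO final. Mitochondria stained with 250 nM MitoTracker Red CMXRos for 30 min before formaldehyde fixation, imaged by high-content fluorescence; bidirectional fit versus DMSO.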

Experiment [14] is described as follows: APR_HepG2_MitoticArrest_72hr: Apredica 72-hour HepG2 Assay for Mitotic Arrest (AID 2282918). Particulars: high-content imaging, actives raise or lower the signal. In outline: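 HepG2 cells treated 72 h at 0.39–200 uM, 0.5% DMSO final; formaldehyde-fixed, stained with Hoechst 33342 and phospho-histone H3 antibody, imaged by high-content fluorescence; bidirectional fit versus DMSO.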

A short description of experiment [15]: APR_HepG2_MicrotubuleCSK_72hr: Apredica 72-hour HepG2 Assay for Microtubule CSK Stabilty (AID 2282919). Particulars: HepG2 microtubule cytoskeleton, high-content imaging, actives raise or lower the signal. The method, boiled down:
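HepG2, 72 hr cmpd exposure, 0.39–200 uM (10 pts, duplicate), 0.5% DMSO. 3.7% formaldehyde fix, 0.5% Triton perm, anti-alpha-tubulin/Cy5 plus Hoechst. HCS fluorescence intensity; bidirectional fit vs DMSO baseline; taxol as positive control.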

Experiment [16] is described as follows: APR_HepG2_P-H2AX_24hr: Apredica 24-hour HepG2 Assay for H2AX Phosphorylation (AID 2282920). The following applies: high-content imaging, actives raise or lower the signal. In outline:
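HepG2 cells dosed 24 h at 0.39–200 uM (10 points, duplicate, 0.5% DMSO final). Formaldehyde-fixed and permeabilized, then immunostained for phospho-H2A.x with Hoechst. Fluorescence quantified by high-content imaging, fitted bidirectionally versus DMSO.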

Experiment [17] in a line: APR_HepG2_StressKinase_72hr: Apredica 72-hour HepG2 Assay for Stress Kinase (AID 2282921). Particulars: HepG2 stress kinase (phospho-c-Jun) imaging, actives raise or lower the signal. In outline: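 Phospho-c-Jun immunofluorescence measured by high-content imaging at 20x, six fields per well; bidirectional curve fitting against DMSO as baseline. Dosing: 0.39–200 uM, 72 h, 0.5% DMSO final.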

The nature of experiment [18]: APR_HepG2_StressKinase_24hr: Apredica 24-hour HepG2 Assay for Stress Kinase (AID 2282922). Particulars: HepG2 stress kinase (phospho-c-Jun) imaging, actives raise or lower the signal. In outline: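 Read-out: phospho-c-Jun immunofluorescence (Cy3 secondary) quantified by high-content imaging at 20x, nuclei defined by Hoechst 33342. Human HepG2 liver cells dosed 24 hr, 0.39–200 uM, DMSO 0.5% v/v; gain or loss of signal fitted relative to DMSO.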

Experiment [19] is described as follows: APR_HepG2_p53Act_72hr: Apredica 72-hour HepG2 Assay for p53 Activation (AID 2282923).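 Also: average cellular p53 protein immunofluorescence intensity in HepG2 cells.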 Particulars: high-content imaging, actives raise or lower the signal. The method, boiled down: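 Readout: p53 immunofluorescence quantified by automated high-content imaging at 20x, six fields per well, nuclei located via Hoechst. Dosing ran 72 hr over ten concentrations from 0.39 to 200 uM; bidirectional curve fitting against DMSO baseline.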

A short description of experiment [20]: APR_HepG2_MitoMass_72hr: Apredica 72-hour HepG2 Assay for Mitochondrial Mass (AID 2282924).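 Also: MitoTracker Red CMXRos stain intensity per cell imaged as mitochondrial mass.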 The following applies: high-content imaging, actives raise or lower the signal. The method, boiled down: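 Read-out: MitoTracker Red fluorescence intensity from automated imaging (20x, six fields per well) in human HepG2 liver cells. Dosing ran 72 hr, 0.39–200 uM, 0.5% DMSO; bidirectional curve fitting versus DMSO baseline.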

The record followed here is PubChem BioAssay (EPA / NIEHS).

Structures are written as SMILES. Records with an inconclusive call do not appear. Where a structure was tested more than once in an assay, its records may differ in their call. Activity calls are given as the source filed them. The calls were made as follows, unless noted: active = hit-call score of the fitted dose curve at least 0.9, where 1 is the maximum; inactive = score below 0.9.

Turning to `CCCCC(CC)COC(=O)CCCCC(=O)OCC(CC)CCCC` (configuration not stated), the molecule was called inactive in experiment [1], in experiment [2], in experiment [3], in experiment [4], in [5] and in experiment [6]. For the same molecule, the call in experiment [7], in experiment [8], in [9], in [10], in experiment [11] and in experiment [12] was inactive. Moreover, the result in experiment [13], in experiment [14], in [15], in experiment [16], in [17] and in experiment [18] was inactive. The molecule was classed as inactive in [19] and in experiment [20].

For the molecule `CC(O)C(=O)O` (configuration not stated), in experiment [1], the result was inactive.

Consider `Nc1cccc2c(N)cccc12`, for which the molecule was classed as inactive in experiment [1], in experiment [2], in experiment [3], in experiment [5], in [7] and in experiment [8]. Moreover, the outcome in [10], in experiment [15], in [18] and in experiment [20] was inactive. Besides, the AC50 (commonly the midpoint of the concentration-response curve, whichever way the signal moves) in experiment [4] is 51.8 µM (active); in [6], 70.1 µM (active); in experiment [9] it was 96.2 µM (active); in experiment [11], 83.1 µM (active); in experiment [12], 36.4 µM (active); in [13], 17.3 µM (active). Besides, the AC50 in experiment [14] is 77 µM (active); in experiment [16], 42.9 µM (active); in [17], 39.9 µM (active); in experiment [19] it was 67.5 µM (active).

For `OCCC(F)(F)C(F)(F)C(F)(F)C(F)(F)C(F)(F)C(F)(F)F`, the result in experiment [1], in experiment [2], in experiment [3], in experiment [4], in experiment [5] and in [6] was inactive. Besides, the result in experiment [7], in experiment [8], in experiment [9], in experiment [10], in experiment [11] and in [12] was inactive. Besides, the call in [13], in [14], in [15], in experiment [16], in experiment [17] and in [18] was inactive. Further, the result in experiment [19] and in [20] was inactive.

As for `CCCCCCCCOC(=O)CCCCCCCCC(=O)OCCCCCCCC`, the molecule was called inactive in experiment [1], in experiment [2], in experiment [3], in experiment [4], in experiment [5] and in experiment [6]. Moreover, the molecule was called inactive in experiment [7], in experiment [8], in experiment [9], in experiment [10], in [11] and in experiment [12]. Moreover, the result in experiment [13], in experiment [14], in experiment [15], in [16], in [17] and in experiment [19] was inactive. In addition, the outcome in experiment [20] was inactive.

With `N#C[C@@H]1CC(F)(F)CN1C(=O)CNC1CC2CCC(C1)N2c1ncccn1` (some centres not stated), the half-maximal activity concentration (AC50) in experiment [1] is 4 µM (active). Moreover, the outcome in experiment [2], in experiment [3], in experiment [4], in experiment [5], in [6] and in [7] was inactive. The molecule was classed as inactive in [8], in experiment [9], in experiment [10], in [11], in [12] and in experiment [13]. Also, the result in experiment [14], in experiment [15], in experiment [16], in experiment [17], in [18] and in experiment [19] was inactive. Besides, the molecule was called inactive in experiment [20].

For the molecule `O=C1OC2(c3ccccc31)c1cc(Br)c(O)c(Br)c1Oc1c2cc(Br)c(O)c1Br`, in experiment [1], the AC50 is 20.5 µM (active) and the molecule was called inactive.

On to `CCc1nn(C2CCCCC2)c2cc(C3(C#N)CCC(C(=O)O)CC3)ccc12` (configuration not stated), for which the result in [1], in experiment [2], in experiment [3], in [4], in experiment [5] and in [6] was inactive. Further, the molecule was classed as inactive in experiment [7], in experiment [8], in [9], in experiment [10], in experiment [13] and in experiment [15]. In addition, the molecule was classed as inactive in experiment [16], in [17], in experiment [18] and in experiment [20]. Moreover, the half-maximal activity concentration (AC50) in experiment [11] is 33.3 µM (active); in experiment [12], 84 µM (active); in [14] it was 80.7 µM (active); in [19], 97.7 µM (active).
